Experimental data published in PubChem BioAssay (EPA / NIEHS).
The source made the active and inactive calls. The calls were made as follows: active = hit-call score of the fitted dose curve at least 0.9, where 1 is the maximum; inactive = score below 0.9.

How the values were obtained:
[1] = ATG_AP_1_CIS: Attagene CIS-FACTORIAL HepG2 Assay for human Activator Protein 1 (AP-1) (AID 2282931); conditions: HepG2 Attagene cis-factorial AP-1 reporter mRNA; actives raise or lower the signal
Summary of the method: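 We transfected HepG2 cells transiently with a set of cis-regulated reporter transcription units, dosed them for 24 h, and quantified reporter mRNA via RT-PCR and capillary electrophoresis, scoring gain or loss of signal relative to DMSO.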

[2] = ATG_AP_2_CIS: Attagene CIS-FACTORIAL HepG2 Assay for human Activator Protein 2 (AP-2) (AID 2282932); conditions: HepG2 AP-2 cis-reporter, Attagene transcription factor profiling; actives raise or lower the signal
Summary of the method: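 Endogenous transcription factor activity is reported through transfected multiplex reporter constructs in HepG2, after 24 h of compound exposure. Transcripts were quantified by RT-PCR and capillary electrophoresis of fluorescent fragments. Bidirectional fit against DMSO.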

[3] = ATG_BRE_CIS: Attagene CIS-FACTORIAL HepG2 Assay for human Bone Morphogenetic Protein (BMP) Response Element (BRE) (AID 2282933); conditions: HepG2 BMP response element reporter, Attagene transcription factor profiling; actives raise or lower the signal
Summary of the method: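 Read-out: reporter mRNA induction quantified by RT-PCR and capillary electrophoresis after 24 h chemical exposure of transfected HepG2 cells. Endogenous factor activity on the BMP response element; gain or loss fitted against DMSO baseline.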

[4] = molecular target: Retinoic acid receptor alpha (Homo sapiens) (UniProt P10276); experiment: ATG_DR5_RAR_CIS: Attagene CIS-FACTORIAL HepG2 Assay for human Retinoic Acid Receptor Alpha (RARE), DR5 submotif (AID 2282934); conditions: HepG2 Attagene cis-factorial RARE DR5 reporter, mRNA; actives raise or lower the signal
Retinoic acid receptor alpha (Homo sapiens), sequence (P10276 whole entry, looked up): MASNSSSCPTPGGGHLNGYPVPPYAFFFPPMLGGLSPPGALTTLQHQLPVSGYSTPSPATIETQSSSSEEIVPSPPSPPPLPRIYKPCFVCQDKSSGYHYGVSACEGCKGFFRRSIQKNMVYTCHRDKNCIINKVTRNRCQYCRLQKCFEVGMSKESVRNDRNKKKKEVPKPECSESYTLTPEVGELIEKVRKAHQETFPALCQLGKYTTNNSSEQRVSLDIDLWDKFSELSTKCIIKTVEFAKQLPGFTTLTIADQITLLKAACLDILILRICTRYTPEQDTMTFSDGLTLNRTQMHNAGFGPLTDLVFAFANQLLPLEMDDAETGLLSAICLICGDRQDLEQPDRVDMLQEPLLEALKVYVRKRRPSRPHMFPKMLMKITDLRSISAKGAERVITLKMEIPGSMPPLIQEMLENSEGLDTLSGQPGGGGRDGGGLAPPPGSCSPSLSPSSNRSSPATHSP
Summary of the method: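 HepG2, transient cis-reporter transfection, 24 h exposure. mRNA readout: RT-PCR, FAM label, HpaI cut, capillary electrophoresis. DMSO baseline, gain/loss fitting.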

[5] = ATG_E_Box_CIS: Attagene CIS-FACTORIAL HepG2 Assay for human Enhancer Box (E-box) (AID 2282936); conditions: HepG2 E-box cis-reporter transcription, actives raise or lower the signal
Summary of the method: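 E-box-driven reporter transcripts measured in transiently transfected HepG2 after 24 h exposure: RNA reverse-transcribed, PCR-amplified, fluorescently labelled, digested and resolved by capillary electrophoresis. Gain or loss relative to DMSO.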

[6] = ATG_M_61_CIS: Attagene CIS-FACTORIAL HepG2 Assay for M61 Transcription Factor (Internal Marker) (AID 2282937); conditions: HepG2 Attagene CIS-FACTORIAL M61 internal marker reporter; actives raise or lower the signal
Summary of the method: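 Multiplexed reporter mRNA assay, HepG2 human hepatoma cells, 24 h treatment. Signal: FAM-labelled, HpaI-digested RT-PCR fragments by CE. Fit: bidirectional, baseline DMSO.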

[7] = ATG_EGR_CIS: Attagene CIS-FACTORIAL HepG2 Assay for human Early Growth Response 1 (EGR1) (AID 2282938); conditions: HepG2 Attagene CIS-FACTORIAL EGR reporter mRNA; actives raise or lower the signal
Summary of the method: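 Multiplexed cis-reporter system in human hepatoma HepG2 cells, transiently transfected. Cells are dosed for 24 h; reporter transcripts are amplified, fluorescently tagged and sized by capillary electrophoresis, with DMSO as negative control.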

[8] = ATG_M_19_CIS: Attagene CIS-FACTORIAL HepG2 Assay for M19 Transcription Factor (Internal Marker) (AID 2282939); conditions: HepG2 Attagene CIS-FACTORIAL M19 internal marker reporter; actives raise or lower the signal
Summary of the method: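 Readout: fluorescent reporter-transcript fragments by capillary electrophoresis after RT-PCR. Human HepG2 liver cells carried transfected MRTU constructs reporting endogenous transcription-factor activity; exposure 24 h. Gain or loss of signal fitted relative to DMSO.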

[9] = ATG_ERE_CIS: Attagene CIS-FACTORIAL HepG2 Assay for Estrogen Response Element (ERE) (AID 2282940); conditions: HepG2 ERE cis-reporter, Attagene RNA transcript; actives raise or lower the signal
Summary of the method: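 Readout: reporter mRNA induction by RT-PCR, FAM-labelled primer extension, HpaI digestion and capillary electrophoresis, 24 h after dosing transfected HepG2 cells. Endogenous transcription factors act on cis-element-regulated reporters. Gain or loss fitted against DMSO.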

[10] = ATG_Ets_CIS: Attagene CIS-FACTORIAL HepG2 Assay for human Erythroblast Transformation Specific (ETS) (AID 2282941); conditions: HepG2 ETS cis-reporter transcription, actives raise or lower the signal
Summary of the method: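 Bidirectional fit versus DMSO of reporter mRNA signal, detected by RT-PCR and capillary electrophoresis in HepG2 cells transiently transfected with cis-element reporters and dosed 24 h.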

[11] = molecular target: Hepatocyte nuclear factor 3-beta (Homo sapiens) (UniProt Q9Y261); experiment: ATG_FoxA2_CIS: Attagene CIS-FACTORIAL HepG2 Assay for human Forkhead box A2 (FOXA2) (AID 2282942); conditions: HepG2 cis-reporter transcription factor activity, 24 h; actives raise or lower the signal
Hepatocyte nuclear factor 3-beta (Homo sapiens), sequence (Q9Y261 whole entry, looked up): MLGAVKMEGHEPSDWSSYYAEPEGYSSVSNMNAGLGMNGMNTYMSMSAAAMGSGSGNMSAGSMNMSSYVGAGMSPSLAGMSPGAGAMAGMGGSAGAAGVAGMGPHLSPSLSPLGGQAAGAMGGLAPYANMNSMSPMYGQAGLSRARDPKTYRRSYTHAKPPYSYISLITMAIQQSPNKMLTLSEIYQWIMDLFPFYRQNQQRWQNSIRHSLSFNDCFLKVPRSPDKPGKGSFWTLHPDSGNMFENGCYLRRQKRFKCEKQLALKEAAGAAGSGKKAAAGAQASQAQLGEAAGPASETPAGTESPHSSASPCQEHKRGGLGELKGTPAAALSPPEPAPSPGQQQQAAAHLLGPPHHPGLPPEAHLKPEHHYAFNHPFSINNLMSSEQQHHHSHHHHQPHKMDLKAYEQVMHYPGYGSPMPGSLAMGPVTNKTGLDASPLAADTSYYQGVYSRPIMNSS
Summary of the method: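 Multiplexed cis-element reporter assay in transiently transfected HepG2. Twenty-four hours post-dosing, RNA was reverse-transcribed, amplified, FAM-labelled, HpaI-digested and separated by CE. Activity gain or loss relative to DMSO.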

[12] = ATG_FoxO_CIS: Attagene CIS-FACTORIAL HepG2 Assay for human Forkhead box O (FoxO) (AID 2282943); conditions: HepG2 Attagene cis-reporter, FoxO element, mRNA; actives raise or lower the signal
Summary of the method: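 Human hepatoma HepG2 cells carry transiently introduced reporter transcription units controlled by cis promoter elements. Chemical treatment lasted 24 h, and mRNA signal was compared with DMSO.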

[13] = ATG_GATA_CIS: Attagene CIS-FACTORIAL HepG2 Assay for human GATA Binding Protein (AID 2282944); conditions: HepG2 GATA cis-element reporter, Attagene multiplex mRNA; actives raise or lower the signal
Summary of the method: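 Read-out: fluorescent reporter mRNA fragments resolved by capillary electrophoresis after RT-PCR. Human liver HepG2 cells carried transiently transfected cis-regulated reporter constructs; chemicals incubated 24 h; gain or loss of signal fitted relative to DMSO.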

[14] = ATG_GLI_CIS: Attagene CIS-FACTORIAL HepG2 Assay for human Zinc Finger Protein GLI1 (AID 2282945); conditions: HepG2, Attagene cis-factorial reporter mRNA, GLI element; actives raise or lower the signal
Summary of the method: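 Bidirectional curve fits relative to DMSO, using reporter mRNA levels from RT-PCR plus capillary electrophoresis. Cells were HepG2 transiently carrying cis-regulated reporter constructs, harvested 24 h after dosing.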

[15] = molecular target: Bile acid receptor (Homo sapiens) (UniProt Q96RI1); experiment: ATG_IR1_CIS: Attagene CIS-FACTORIAL HepG2 Assay for human Nuclear Receptor Subfamily 1 Group H Member 4 (NR1H4), IR1 submotif (AID 2282946); conditions: IR1 reporter transcription, actives raise or lower the signal
Bile acid receptor (Homo sapiens), sequence (Q96RI1 whole entry, looked up): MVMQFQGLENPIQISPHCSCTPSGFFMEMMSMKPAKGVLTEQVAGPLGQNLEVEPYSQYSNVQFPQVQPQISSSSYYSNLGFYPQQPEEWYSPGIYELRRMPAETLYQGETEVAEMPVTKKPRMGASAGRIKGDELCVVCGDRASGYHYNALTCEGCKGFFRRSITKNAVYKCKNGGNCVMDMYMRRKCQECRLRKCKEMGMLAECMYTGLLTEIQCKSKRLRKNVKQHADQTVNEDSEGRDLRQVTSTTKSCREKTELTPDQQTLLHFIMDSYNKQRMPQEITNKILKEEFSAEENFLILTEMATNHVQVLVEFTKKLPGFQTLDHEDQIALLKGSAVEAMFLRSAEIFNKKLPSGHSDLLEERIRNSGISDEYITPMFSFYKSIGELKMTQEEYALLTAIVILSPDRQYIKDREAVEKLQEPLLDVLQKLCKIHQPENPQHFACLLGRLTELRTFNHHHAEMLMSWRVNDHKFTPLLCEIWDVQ
Summary of the method: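 HepG2 cells transiently transfected with multiplexed cis-element reporter units read endogenous transcription factor activity. After 24 h compound exposure, reporter mRNA was quantified by RT-PCR, fluorescent labelling, HpaI digestion and capillary electrophoresis; bidirectional fitting versus DMSO baseline.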

[16] = ATG_GRE_CIS: Attagene CIS-FACTORIAL HepG2 Assay for human Glucocorticoid Response Elements (GRE) (AID 2282947); conditions: HepG2 GRE cis-reporter, Attagene multiplex mRNA; actives raise or lower the signal
Summary of the method: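 Reporter transcripts read by RT-PCR with capillary electrophoresis fluorescence after a 24 h chemical exposure of HepG2 cells transiently transfected with multiple cis-element reporter units. Gain or loss fitted against DMSO.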

[17] = ATG_ISRE_CIS: Attagene CIS-FACTORIAL HepG2 Assay for human Interferon Regulatory Factor 1 (IRF1) binding to an Interferon-Stimulated Response Element (ISRE) (AID 2282948); conditions: HepG2 ISRE cis-reporter (Attagene), mRNA transcription readout; actives raise or lower the signal
Summary of the method: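 Uses HepG2 liver cells transfected with cis-regulated reporters and measures mRNA 24 h post-dosing through RT-PCR, primer-extension labelling and capillary electrophoresis, with DMSO as negative control.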

[18] = ATG_M_32_CIS: Attagene CIS-FACTORIAL HepG2 Assay for M32 Transcription Factor (Internal Marker) (AID 2282949); conditions: HepG2 Attagene cis-factorial M32 reporter, mRNA; actives raise or lower the signal;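 also: background control marker of the multiplexed CIS panel rather than a real target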
Summary of the method: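 HepG2 human liver cells transiently transfected with cis-promoter-driven multiple reporter transcription units, dosed 24 h. Reporter mRNA quantified by RT-PCR, FAM-labelled primer extension, HpaI digest and capillary electrophoresis; bidirectional fit versus DMSO baseline.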

[19] = ATG_M_06_CIS: Attagene CIS-FACTORIAL HepG2 Assay for M06 Transcription Factor (Internal Marker) (AID 2282950); conditions: HepG2 Attagene CIS-FACTORIAL M06 internal marker reporter; actives raise or lower the signal
Summary of the method: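 Terse: HepG2, transient MRTU transfection (FuGene 6), 24 h dosing; total RNA, oligo(dT) RT, PCR, FAM label, HpaI cut, capillary electrophoresis; bidirectional fit vs DMSO baseline; background-control endpoint.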

[20] = molecular target: Transcription factor E2F1 (Homo sapiens) (UniProt Q01094); experiment: ATG_E2F_CIS: Attagene CIS-FACTORIAL HepG2 Assay for human E2F Transcription Factor 1 (AID 2282935); conditions: HepG2 Attagene cis-reporter, E2F reporter RNA transcripts; actives raise or lower the signal
Transcription factor E2F1 (Homo sapiens), sequence (Q01094 whole entry, looked up): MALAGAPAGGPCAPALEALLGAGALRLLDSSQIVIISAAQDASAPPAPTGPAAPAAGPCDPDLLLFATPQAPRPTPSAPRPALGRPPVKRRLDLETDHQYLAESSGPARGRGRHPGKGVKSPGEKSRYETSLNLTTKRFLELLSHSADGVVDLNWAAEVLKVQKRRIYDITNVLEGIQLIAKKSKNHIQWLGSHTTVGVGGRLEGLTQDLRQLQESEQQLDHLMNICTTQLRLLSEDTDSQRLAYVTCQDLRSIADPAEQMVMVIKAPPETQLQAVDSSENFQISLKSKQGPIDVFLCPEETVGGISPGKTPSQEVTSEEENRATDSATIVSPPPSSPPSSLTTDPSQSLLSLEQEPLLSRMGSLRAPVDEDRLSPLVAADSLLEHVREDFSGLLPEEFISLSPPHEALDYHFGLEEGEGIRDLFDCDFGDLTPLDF
Summary of the method: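 Gain or loss of reporter transcript, fitted against DMSO, reflects E2F1-driven transcription. Transiently transfected HepG2 dosed 24 h before RNA isolation. Quantified by fluorescent RT-PCR products separated by capillary electrophoresis.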

Measured: outcome

Cc1ccc(CCl)cc1
inactive: [1] | [2] | [3] | [4] | [5] | [6] | [7] | [8] | [9] | [10] | [11] | [12] | [13] | [14] | [15] | [16] | [17] | [18] | [19]

CC(=O)C(F)(F)C(F)(F)F
inactive: [1] | [2] | [3] | [20] | [5] | [6] | [7] | [8] | [9] | [10] | [11] | [12] | [13] | [14] | [15] | [16] | [17] | [18]

CC1CC(=O)O1 (centres undefined)
inactive: [1] | [2] | [3] | [4] | [20] | [7] | [8] | [10] | [11] | [12] | [13] | [14] | [15] | [16] | [17] | [18] | [19]
